GC-A act: GC-A (human) enzyme activation; P16066; HEK293 GC-A cells, cGMP TR-FRET, EC30 ANP; 0% at EC30 ANP, 100% saturating ANP; activation, % at 10 µM; actives 0.14% (n = 370,000); AID 1671463; in the data active means activation above about 40%
TLR4-MyD88 BLA: blocks binding of human TLR4 to MyD88; inhibition, % at 8.4 µM; actives 0.18% (n = 200,000); AID 861; HeLa CL3-4 TLR4/MyD88 BLA complementation, FRET ratio; O00206+Q99836; in the data active means inhibition above about 25%;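 further: 0% = vehicle and 100% = reference inhibitor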
NOD2-RIPK2 inh: NOD2-RIPK2 protein interaction inhibition | O43353 | inhibition, % at 4.98 µM | CHO BLA complementation NOD2-RIPK2, CCF4 ratio | AID 624267 | actives 0.38% (n = 360,000); in the data active means inhibition above about 21%;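 further: 0% = vehicle only and 100% = reference blocker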
GC-B act: GC-B (human) receptor activation; P20594; HEK293-GC-B cells, CNP EC30, cGMP TR-FRET; 0% at EC30 CNP, 100% saturating CNP; activation, % at 10 µM; actives 0.11% (n = 370,000);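 active means activation at 10 µM reaching about 35% in either raw or pattern-adjusted values, limit read from the data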
Target sequence (P20594 whole entry, looked up): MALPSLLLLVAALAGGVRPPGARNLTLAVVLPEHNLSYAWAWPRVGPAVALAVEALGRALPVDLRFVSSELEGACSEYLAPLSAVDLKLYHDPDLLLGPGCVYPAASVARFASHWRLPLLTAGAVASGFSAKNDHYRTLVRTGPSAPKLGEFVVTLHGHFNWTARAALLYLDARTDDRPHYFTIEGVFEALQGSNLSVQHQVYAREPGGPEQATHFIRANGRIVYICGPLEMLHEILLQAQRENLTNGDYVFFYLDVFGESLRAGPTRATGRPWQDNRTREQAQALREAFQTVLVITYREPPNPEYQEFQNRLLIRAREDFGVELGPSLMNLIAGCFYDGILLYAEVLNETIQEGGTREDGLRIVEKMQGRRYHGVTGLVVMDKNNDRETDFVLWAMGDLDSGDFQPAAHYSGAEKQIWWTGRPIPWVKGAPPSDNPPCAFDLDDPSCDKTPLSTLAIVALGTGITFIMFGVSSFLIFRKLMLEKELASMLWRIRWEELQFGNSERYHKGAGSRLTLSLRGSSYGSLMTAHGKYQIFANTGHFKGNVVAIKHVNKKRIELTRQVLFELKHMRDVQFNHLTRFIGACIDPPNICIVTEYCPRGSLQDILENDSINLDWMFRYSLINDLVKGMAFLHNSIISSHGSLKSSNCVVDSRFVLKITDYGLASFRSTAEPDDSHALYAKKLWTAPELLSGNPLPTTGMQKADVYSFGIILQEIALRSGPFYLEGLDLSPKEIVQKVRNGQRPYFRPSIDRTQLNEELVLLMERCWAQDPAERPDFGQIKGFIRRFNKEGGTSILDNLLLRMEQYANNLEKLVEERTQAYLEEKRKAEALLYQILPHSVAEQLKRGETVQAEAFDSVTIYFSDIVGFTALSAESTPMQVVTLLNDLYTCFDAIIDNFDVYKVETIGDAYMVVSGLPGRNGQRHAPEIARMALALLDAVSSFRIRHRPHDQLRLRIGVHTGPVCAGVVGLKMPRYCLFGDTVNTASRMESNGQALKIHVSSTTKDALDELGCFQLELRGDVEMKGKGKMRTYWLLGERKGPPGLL
TLR9-MyD88 inh: inhibitors of human TLR9-MyD88 binding; inhibition, % at 4.98 µM; Q9NR96+Q99836; actives 0.21% (n = 340,000); CHO BLA complementation TLR9-MyD88, CCF4 FRET ratio;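 active means inhibition above the mean over all tested compounds plus 3 SD, cut at about 21% in these data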;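 further: 0% = DMSO only wells and 100% = clavulanate BLA inhibitor control wells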
Neddylation inh: blocks human cullin neddylation. P61081+Q13564. TR-FRET cullin neddylation, biochemical. inhibition, % at 25 µM. actives 0.58% (n = 360,000). AID 651699; in the data active means inhibition above about 36%
TLR4 MyD88 cnf: TLR4-MyD88 interaction inhibition confirmed; shares compounds with TLR4-MyD88 BLA; HeLa CL3-4 BLA complementation, CCF4 FRET ratio; inhibition, % at 8.4 µM; actives 50% (n = 350); AID 941;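 active means mean inhibition across three repeat runs above about 25% carried over from the earlier screen, limit read from the data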;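 further: plate controls were DMSO only for no effect and clavulanic acid blocking BLA at full dose for full effect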
BLA inhibitor ct: inhibits beta-lactamase activity, counter-screen to TLR4-MyD88 binding inhibitors; shares compounds with TLR4-MyD88 BLA; HeLa BLA reporter, CCF4 FRET ratio; inhibition, % at 8.4 µM; actives 63% (n = 350); AID 1237;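 active means mean inhibition over three repeats above about 26% taken from the earlier screen, limit read from the data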;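 further: HeLa cells stably expressing beta-lactamase reporter as counterscreen for TLR4-MyD88 inhibitors; 0% = DMSO and 100% = clavulanic acid full inhibition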
TLR9-MyD88 cf: TLR9-MyD88 interaction inhibition, confirmation; actives 51% (n = 680); shares compounds with TLR9-MyD88 inh; inhibition, % at 4.98 µM; CHO TLR9/MyD88 BLA complementation, CCF4 FRET ratio;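 active means mean inhibition across three repeats above about 21% taken from the earlier screen, limit read from the data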;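 further: blue over green emission ratio reports constitutive TLR9 MyD88 association via BLA complementation; 0% = DMSO vehicle wells and 100% = clavulanate BLA inhibitor wells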
BLA counter-1: non-selective beta-lactamase inhibitors in TLR9-MyD88 counter-screen | inhibition, % at 4.98 µM | actives 7% (n = 680) | CHO-BLA cells, CCF4 FRET ratio, BLA reporter | shares compounds with TLR9-MyD88 inh;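 active means mean inhibition above a 50% cutoff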;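 further: counterscreen of TLR9-MyD88 hits on CMV-driven BLA in CHO-K1 cells; 0% = DMSO alone and 100% = clavulanate blocking BLA; higher means less blue over green ratio so more BLA blockade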
TLR9 CHO cytotox: counter-screen for TLR9-MyD88 inhibitors: cytotoxicity in CHO cells; shares compounds with TLR9-MyD88 inh; actives 39% (n = 680); inhibition, % at 4.98 µM; luminescence; in the data active means inhibition above about 11%
NOD2 RIPK2 conf: NOD2-RIPK2 interaction inhibition confirmed; shares compounds with NOD2-RIPK2 inh; CHO cells, NOD2-RIPK2 BLA complementation, CCF4 FRET; inhibition, % at 4.98 µM; actives 70% (n = 1,200); AID 624370;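 active means mean inhibition across replicates above a set limit taken from the earlier primary screen, cut at about 21% in these data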;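 further: 0% = DMSO-only wells and the high end = clavulanate BLA-blocked wells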
BLA counter-2: hits BLA reporter in NOD2-RIPK2 inhibitor counterscreen; actives 57% (n = 1,200); inhibition, % at 4.98 µM; CHO BLA reporter, CCF4 FRET ratio; AID 624371; shares compounds with NOD2-RIPK2 inh;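 active means mean inhibition above the low-control mean inhibition plus three low-control SD, cut at about 11% in these data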;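 further: 0% = DMSO only wells and 100% = clavulanate high control wells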
The depositor's hits bear a star; . = no result given. Most compounds without a hit are left out; they make up all but 1.2% or so of the library.

SMILES | GC-A act | TLR4-MyD88 BLA | NOD2-RIPK2 inh | GC-B act | TLR9-MyD88 inh | Neddylation inh | TLR4 MyD88 cnf | BLA inhibitor ct | TLR9-MyD88 cf | BLA counter-1 | TLR9 CHO cytotox | NOD2 RIPK2 conf | BLA counter-2
COc1cc(OC)cc(-n2c3nc4ccccc4nc3c3c(=O)n(CC4CCCO4)cnc32)c1 (configuration not stated) | 11 | . | . | 4 | . | . | . | . | . | . | . | . | .
COc1ccc(-c2cc(C(F)(F)F)n3ncc(C(=O)NCc4ccco4)c3n2)cc1 | 12 | 14 | 7 | 5 | -1 | . | . | . | . | . | . | . | .
C=C(C)[C@H]1CC=C(C(=O)O)CC1 | 3 | . | . | 1 | . | . | . | . | . | . | . | . | .
S=C(c1ccc(-c2ccc(Br)cc2)o1)N1CCCCC1 | 3 | -6 | 5 | -1 | -3 | -2 | . | . | . | . | . | . | .
C=CCn1c(NCc2cc(Cl)ccc2O)nc2ccccc21 | -29 | . | 2 | -26 | 1 | 6 | . | . | . | . | . | . | .
CCOC(=O)C1=C(CSc2nc(-c3ccccc3)ccc2C#N)OC(N)=C(C#N)C1c1cccnc1 (configuration not stated) | 3 | 27* | 21* | -2 | 14 | 25 | 6 | 15 | . | . | . | 26* | 37*
CCCCNc1c2c3c(cccc3n(C)c1=O)C(=O)c1ccccc1-2 | . | 41* | 47* | . | 36* | -150 | 26* | 47* | 26* | 26 | 6 | 52* | 58*
COC(=O)[C@]12C[C@H](CC(=O)N3CCN(C(=O)c4ccco4)CC3)C(=O)N(CCc3ccc(OC)c(OC)c3)C1=C[C@H](C1CCCC1)O[C@@H]2C | 1 | . | . | 1 | . | . | . | . | . | . | . | . | .
CCCN1C(=O)/C(=C/c2ccc(N3CCCC3)c(C)c2)NC1=S | 7 | 37* | 35* | 10 | 35* | -75 | 37* | 69* | 26* | 28 | 2 | 49* | 55*
C/C(=N\Nc1ccc([N+](=O)[O-])cc1)c1ccc2c(c1)OCO2 | -1 | 32* | 23* | -4 | 32* | -4 | 35* | 60* | 28* | 27 | 8 | 19 | 25*
Cc1cccc(C)c1NC(=O)C(c1ccnc2ccccc12)n1c(=O)c(-c2ccccc2)nc2ccccc21 (configuration not stated) | -3 | . | -5 | -3 | . | 20 | . | . | . | . | . | . | .
CCOc1ccc(S(=O)(=O)N(CC(=O)N/N=C/c2ccc(-c3ccc([N+](=O)[O-])cc3)o2)c2ccccc2)cc1 | -8 | 65* | 35* | 1 | 55* | -6 | 50* | 87* | 57* | 59* | 22* | 68* | 76*
CCOC(=O)CS(=O)(=O)c1nc(-c2ccccc2)cc(C(F)(F)F)n1 | 54* | 25* | 85* | 10 | 30* | -10 | 17 | -18 | 30* | 7 | 100* | 85* | 27*
Cc1ccnc(N2C(=O)c3cccc4c([N+](=O)[O-])ccc(c34)C2=O)c1 | . | 92* | 88* | . | 79* | 45* | 90* | 113* | 58* | 82* | 93* | 92* | 83*
O=C(/C=C/c1cn(CC(O)CN2CCCCCC2)c2ccccc12)c1cccs1 (configuration not stated) | -15 | 31* | 47* | -12 | 47* | 11 | 37* | 60* | 28* | 27 | 2 | 56* | 52*
O=C1c2cccc3c([N+](=O)[O-])ccc(c23)C(=O)N1Cc1cccnc1 | 28 | 77* | 78* | 16 | 66* | 35 | 79* | 104* | 49* | 66* | 72* | 84* | 71*
CC1CCCCC1NC(=O)CN1C(=O)c2cccc(N)c2C1=O (configuration not stated) | 8 | 33* | 47* | 3 | 38* | . | 33* | 52* | 18 | 25 | 0 | 42* | 48*
Cc1cccc(C)c1-n1c(C)cc(/C=N\Nc2ccc([N+](=O)[O-])cn2)c1C | -1 | 29* | 30* | -7 | 44* | -17 | 35* | 64* | 31* | 27 | 0 | 61* | 62*
Cc1ccc(NC(=O)CN(C)C(=O)Cn2ncc(Cl)c(Cl)c2=O)cc1 | 31 | 32* | 25* | 1 | 16 | -139 | 16 | 4 | . | . | . | 23* | 5
CCc1cc2c(nc1CC)CCCN2S(=O)(=O)c1c(C)noc1C | -2 | . | . | 1 | . | . | . | . | . | . | . | . | .
CC(C)C[C@@H]1COc2cc(Br)ccc2S(=O)(=O)N1Cc1cn(Cc2ccc(F)cc2)nn1 | -2 | . | . | 0 | . | . | . | . | . | . | . | . | .
CC(C)c1ccc(-n2c(-c3ccccc3)c[n+]3c2CCc2ccccc2-3)cc1 | -18 | 25 | 12 | -6 | -5 | 2 | . | . | . | . | . | . | .
CCCCCCCCn1c2c(c(=N)c3ccccc31)CCC2 | -4 | 35* | 21* | 2 | . | 2 | 22 | 28* | . | . | . | 16 | -2
COc1ccc(CN2C[C@H](COCc3ccccc3)Oc3cccc(F)c3S2(=O)=O)cc1 | -3 | . | . | 0 | . | . | . | . | . | . | . | . | .
Cn1c(=O)c(NCCc2ccccc2)c2c3c(cccc31)C(=O)c1ccccc1-2 | 29 | 39* | 38* | 0 | 37* | -484 | 39* | 64* | 37* | 38 | -2 | 63* | 71*
c1nc(NC[C@@H]2CCCO2)c2cc(-c3ccc4c(c3)OCO4)ccc2n1 | 6 | . | . | 13 | . | . | . | . | . | . | . | . | .
CCN(CC)C(=O)CSc1nnc(-c2cccs2)o1 | 2 | . | . | 0 | . | . | . | . | . | . | . | . | .

Source: PubChem
